Experimental data reported in PubChem BioAssay AID651812 (National Center for Advancing Translational Sciences (NCATS), 2012).
Hit rate of the full screen: of about 2,100 compounds, about 650 (31%) were called active. Not shown: some 16% with an inconclusive outcome. Calls follow the shape of the dose curve; as a rule, active = well fitted inhibition curve with a large enough effect; inconclusive = small, poorly fitted or top-dose-only effect; inactive = flat fitted curve, though single readings scatter. Some of the results follow.

Test: qHTS for inhibitors of Vif-A3G interactions: Cherry picks; also: nearly all actives have a fitted effect of over 80% in size; as to activity, negative = fluorescence increase: % of control where 0% means no effect
Conditions: HeLa A3G-eYFP + Vif (tagged APOBEC3G with the HIV-1 protein that degrades it), 24 h; Potency: eYFP fluorescence increase; series mostly up to 36.9 µM; activity, negative = fluorescence increase: at the top concentration
Outline: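 HeLa cells stably expressing A3G-eYFP and Vif, cultured overnight then exposed to compounds at several concentrations for 24 hours at 37 C, 5% CO2; cellular yellow fluorescence (488 nm ex, 500-530 nm em) imaged on Acumen, MG132 positive control.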
Potency is read from the fitted curve at half-maximal effect.

Row | SMILES | activity, negative = fluorescence increase | Potency
1 | O=C(/C=C/c1ccncc1)c1cc(Cl)ccc1O | -5.76% [at 46.1 µM] (inactive) | 
2 | N#Cc1sc2nc(-c3cccs3)cc(-c3ccc(Cl)cc3)c2c1N |  | 15.8 µM (active)
3 | O=c1oc2c3c4c(cc2c(C(F)(F)F)c1CCN1CCOCC1)CCCN4CCC3 |  | 7.31 µM (active)
4 | CCOC(=O)N1C/C(=C\c2ccccc2)C(=O)/C(=C/c2ccccc2)C1 | 1.58% (inactive) | 
5 | Cc1ccc(NC(=O)c2c(C)nc3sc(C(=O)NC4CCCC4)c(N)c3c2-c2ccco2)c(C)c1 |  | 20.6 µM (active)
6 | Cn1c(-c2ccccc2)cc2c3no[n+]([O-])c3ccc21 | -7.06% (inactive) | 
7 | N#CC1=C(N)Oc2ccc3ccccc3c2C1c1cccnc1 (stereo unspecified) | -12.2% (inactive) | 
8 | CCN(CC)C(=O)Cn1c(C)c(/C=C/c2cc[n+](C)cc2)c2ccccc21 |  | 12.5 µM (active)
9 | CCC(=O)Nc1nonc1-c1nc2ccccc2n1Cc1ccccc1 | -3.53% (inactive) | 
10 | CCC(=O)NC(=S)Nc1cccc(Cl)c1N1CCCC1 | -1.38% [at 46.1 µM] (inactive) | 
11 | CC(=O)c1cccc(-c2ccnc3c2CC(C(=O)NCC2CCOCC2)O3)c1 (stereo unspecified) | -5.46% (inactive) | 
12 | Cc1cc(/C=C2\SC(=Nc3ccccc3)NC2=O)c(C)n1-c1ccc(S(N)(=O)=O)cc1 | -12.8% (inactive) | 
13 | Cn1c(=O)c2c(nc(NC3CCCC3)n2C)n(C)c1=O | -11.2% [at 46.1 µM] (inactive) | 
14 | O=[N+]([O-])c1cc(Cl)c2cccnc2c1O | -10.9% [at 46.1 µM] (inactive) | 
15 | CN(C)CCN(C(=O)/C=C/c1cccs1)c1nc2c(F)cc(F)cc2s1 | -2.76% [at 46.1 µM] (inactive) | 
16 | COc1ccc(C(=O)Nc2cccc(/C=C/c3nc4ccccc4c(=O)[nH]3)c2)cc1 | -4.28% (inactive) | 
17 | CN(C)c1ccc(/C=C/c2ccnc3ccccc23)cc1C=O | -27.4% [at 46.1 µM] (inactive) | 
18 | CC(C)(C)NCC(=Cc1ccccc1)C(=O)c1ccccc1 | 3.08% (inactive) | 
19 | OCCCn1c(C2CCCN2c2nc(-c3ccc(Cl)cc3)cs2)nc2cc(Cl)c(Cl)cc21 (stereo unspecified) | -8.45% [at 46.1 µM] (inactive) | 
20 | CN(C)c1ccc(/C=C/c2ccnc3cc(Cl)ccc23)cc1 |  | 13 µM (active)
21 | O=C1/C(=C/c2ccc(O)cc2)SC(=S)N1CC1CCCO1 (stereo unspecified) | 2.84% [at 46.1 µM] (inactive) | 
22 | c1ccc(Nc2nc(-c3ccccn3)cs2)cc1 | -20.4% [at 46.1 µM] (inactive) | 
23 | COc1ccc(C2=NOC(C(=O)NCc3ccc(F)cc3)C2)cc1OC (stereo unspecified) | -2.75% (inactive) | 
24 | COC(=O)C1=C(C)N(Cc2ccco2)C(=O)/C1=C\c1ccc([N+](=O)[O-])cc1 | -5.03% [at 46.1 µM] (inactive) | 
25 | Cc1cc(-c2ccccc2)c2c3c(c(-c4ccccc4)n2n1)c(=O)n(C)c(=O)n3C |  | 18.4 µM (active)
26 | O=C(/C=C/c1ccco1)N1CCc2ccccc21 | -6.03% [at 46.1 µM] (inactive) | 

Row | SMILES | activity, negative = fluorescence increase | Potency
27 | NNC(=S)Nc1c(F)cc(F)cc1Br | 2.31% [at 46.1 µM] (inactive) | 
28 | COC(=O)CCC(=O)NC(=S)Nc1sc(C)c(C)c1C(N)=O | -18.9% (inactive) | 
29 | Nc1c(C(=O)Nc2nc3ccccc3s2)sc2nc(-c3cccs3)ccc12 |  | 18.4 µM (active)
30 | Cc1cc(C)cc(C(=O)N2CC(=O)Nc3ccccc32)c1 | -15.5% (inactive) | 
31 | COc1cc2nc(SCC(=O)NCc3ccco3)n(Cc3ccc(Cl)cc3)c(=O)c2cc1OC |  | 5.8 µM (active)
32 | O=C(N/N=C/C=C/c1ccco1)c1ccncc1 | 7.78% [at 46.1 µM] (inactive) | 
33 | O=C(C(=O)N1CCN(c2ccccc2Cl)CC1)c1c[nH]c2ccccc12 | 1.33% (inactive) | 
34 | O=C(COC(=O)C12CC3CC(CC(Cl)(C3)C1)C2)N1CCCCC1 | -0.277% [at 46.1 µM] (inactive) | 
35 | O=C(NCc1cccnc1)c1ccc([N+](=O)[O-])o1 | -7.07% (inactive) | 
36 | Cc1coc(NC(=O)CSc2nc(-c3ccncc3)cc(C(F)(F)F)c2C#N)n1 |  | 14.6 µM (active)
37 | CCOC(=O)c1ccc(NC(=S)NC(=O)C2CCCC2)cc1 | 13.5% [at 46.1 µM] (inactive) | 
38 | N#C/C(=C/c1cccs1)c1ccccn1 |  | 14 µM (active)
39 | CCOC(=O)c1[nH]c(C)c(C(=O)Nc2ccccc2F)c1C | -1.04% (inactive) | 
40 | Cc1cc2nc3c(=O)n(C4CCCCC4)c(=O)[nH]c3nc2cc1N |  | 16.4 µM (active)
41 | NC(=O)c1ccccc1NC(=S)NC(=O)CCc1ccccc1 | 1.18% (inactive) | 
42 | CCN(CC)c1ccc(/C=N/NC(=S)NC)c(O)c1 | 0.353% [at 46.1 µM] (inactive) | 
43 | COc1ccc(/C=C/c2ccnc3ccccc23)c(OC)c1 | -24.9% [at 46.1 µM] (inactive) | 
44 | COc1ccccc1NC(=O)C1=C(C)Nc2nc3ccccc3n2C1c1cccs1 (stereo unspecified) | -2.86% (inactive) | 
45 | Cc1ccc2nc(/C(C#N)=C/c3ccc(-c4cccc(Cl)c4)o3)[nH]c2c1 |  | 6.51 µM (active)
46 | COc1ccccc1N(C)S(=O)(=O)c1ccc(C(=O)OCC(=O)N2CCC2)cc1 | -5.51% (inactive) | 
47 | CN(C)c1ccc(C=Cc2nccc3ccccc23)cc1 |  | 17.7 µM (active)
48 | COC(=O)c1cc(C(=O)N2CCN(c3ccccc3OC)CC2)cc([N+](=O)[O-])c1 | -5.78% (inactive) | 
49 | COc1cc(/C=C(/C#N)c2nc3ccccc3[nH]2)ccc1OC(=O)c1ccco1 |  | 3.53 µM (active)
50 | COc1ccc2oc(=O)c(-c3nc4ccccc4o3)cc2c1 |  | 20.6 µM (active)
51 | CSc1nc(N)c(C#N)c(-c2ccccc2Cl)c1C#N | -4.05% (inactive) | 
